Inconclusive results are not listed. Calls of active or inactive are those of the source.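 How the source made its calls, unless noted: active means RAM network inhibition above 8.4% in each of two replicates, 3 SD over the compound average; inconclusive means above 8.4% inhibition in only one replicate; inactive means 8.4% inhibition or less in each replicate.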
Key:
[1] = reducers of endogenous Her2 protein level, primary screen, SKBR3 breast tumor cells, AlphaScreen, ATP viability (AID 461;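 active means Her2 level under about 52% in both replicate screens, with viability over 70% of control, limit read from the data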;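 on Her2 level: lower value means less Her2 protein in the cells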;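 on viability: percent of carrier control wells set as 100% viability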); conditions: 18-24 h, measured here: SKBR3 viability, ATP luminescence, at 10 µM
[2] = target: Receptor tyrosine-protein kinase erbB-2 (Homo sapiens) (UniProt P04626); experiment: as above; conditions: 18-24 h, at 10 µM, stronger effect = lower value
Chain of Receptor tyrosine-protein kinase erbB-2 (Homo sapiens) (P04626 whole entry, looked up): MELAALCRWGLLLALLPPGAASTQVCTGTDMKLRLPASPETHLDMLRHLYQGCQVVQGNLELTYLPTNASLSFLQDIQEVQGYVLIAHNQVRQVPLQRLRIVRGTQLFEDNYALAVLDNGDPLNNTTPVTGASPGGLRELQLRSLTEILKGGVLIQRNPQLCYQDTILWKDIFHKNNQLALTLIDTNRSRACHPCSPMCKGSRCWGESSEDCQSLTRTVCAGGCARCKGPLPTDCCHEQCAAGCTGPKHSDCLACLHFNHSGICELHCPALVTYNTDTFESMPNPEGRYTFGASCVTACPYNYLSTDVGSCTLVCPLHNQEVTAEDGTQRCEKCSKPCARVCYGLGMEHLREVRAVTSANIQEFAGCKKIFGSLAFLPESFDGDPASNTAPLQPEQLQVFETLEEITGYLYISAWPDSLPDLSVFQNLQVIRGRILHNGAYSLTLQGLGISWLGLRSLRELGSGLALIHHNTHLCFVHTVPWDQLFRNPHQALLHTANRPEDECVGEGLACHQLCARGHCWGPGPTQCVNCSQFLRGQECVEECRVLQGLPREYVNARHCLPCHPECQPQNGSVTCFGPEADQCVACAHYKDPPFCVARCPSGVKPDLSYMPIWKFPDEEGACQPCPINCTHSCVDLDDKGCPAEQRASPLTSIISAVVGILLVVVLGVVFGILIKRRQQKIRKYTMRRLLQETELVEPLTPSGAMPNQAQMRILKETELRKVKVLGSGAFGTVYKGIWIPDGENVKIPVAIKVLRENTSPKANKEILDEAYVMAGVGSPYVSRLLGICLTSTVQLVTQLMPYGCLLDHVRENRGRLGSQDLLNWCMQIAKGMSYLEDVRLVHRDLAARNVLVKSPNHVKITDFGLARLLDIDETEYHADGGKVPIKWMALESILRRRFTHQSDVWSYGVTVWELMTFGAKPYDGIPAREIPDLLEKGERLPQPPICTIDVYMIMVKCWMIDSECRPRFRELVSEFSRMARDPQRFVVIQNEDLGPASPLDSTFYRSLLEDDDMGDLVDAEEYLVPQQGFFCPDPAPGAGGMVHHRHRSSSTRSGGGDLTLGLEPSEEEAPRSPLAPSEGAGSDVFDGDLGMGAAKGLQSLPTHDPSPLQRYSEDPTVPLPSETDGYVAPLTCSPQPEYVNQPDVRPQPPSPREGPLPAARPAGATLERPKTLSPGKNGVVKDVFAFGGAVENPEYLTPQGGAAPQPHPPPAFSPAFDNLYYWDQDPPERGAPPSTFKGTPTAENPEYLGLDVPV

[3] = SK-BR-3 cell growth inhibitors, pilot screen, 24 h, human (AID 572;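 active means viability at or below 10% of carrier control in both of two separate runs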;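 further: compound exposure lasted between 18 and 24 h rather than exactly 24 h; 100% = carrier-treated control wells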); conditions: SK-BR-3 viability, CellTiter-Glo luminescence, at 10 µM, stronger effect = lower value
[4] = HUVEC growth inhibition – cell-based, human, primary screen (AID 575;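 active means viability at or below 30% in both replicate assays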;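 further: 100% = median of untreated cell wells with 0.1% DMSO on each plate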); conditions: HUVEC proliferation, CellTiter-Glo luminescence, 72 h; at 10 µM; stronger effect = lower value
[5] = growth inhibitors of H69AR lung tumor, primary screen, human, duplicate replicates (AID 580;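 active means viability at or under a set limit in both replicates, limit being median viability minus 3 SD, cut at about 48% in these data, passing the limit was not always enough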;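 further: 100% = mean luminescence of untreated wells and 0% = no signal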); conditions: H69AR lung tumor cells viability, ATP luminescence, 72 h; at 10 µM; stronger effect = lower value
[6] = reversal of MRP1-mediated doxorubicin resistance, pilot screen, H69AR cells, doxorubicin co-treatment (AID 601;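 active means viability loss from added drug above about 55%, and viability with drug at most 40%, in both replicates, limit read from the data, passing the limit was not always enough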); conditions: CellTiter-Glo, 72 h, at 10 µM; for differential viability (reversal): stronger effect = higher value
[7] = 384-well plate pilot, post-Golgi transport modulator project, inhibition of yeast transport mutant growth (AID 636; in the data active means inhibition above about 31%); conditions: absorbance 615 nm, about 18 h, stronger effect = higher value
[8] = growth suppression of yeast trafficking mutant, preliminary HTS, modulators of trafficking downstream of Golgi apparatus project, 1536-format plate, OD 615 nm (AID 637; in the data active means inhibition above about 30%); conditions: yeast transport mutant growth, absorbance 615 nm, 18 h; stronger effect = higher value
[9] = OD615 S. cerevisiae growth inhibition, permissive medium, pilot counter-assay, permissive growth control for S. cerevisiae lifespan shortening project (AID 705;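 active means growth inhibition above 25% in both replicates, a cutoff set 3 SD above the mean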); conditions: OD615, 24 h, at 10 µM, stronger effect = higher value
[10] = Restrictive medium S. cerevisiae growth inhibition, OD615, pilot screen of yeast lifespan reduction project, restrictive growth control (AID 706;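 active means growth inhibition above a set limit, 3 SD over mean compound inhibition, in both replicates, cut at about 43% in these data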;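 further: modified DeaD lifespan yeast strain shifted to restrictive glucose medium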); conditions: OD615, 48 h, at 10 µM, stronger effect = higher value
[11] = viability gain of MRP-1-high H69AR cells under doxorubicin, pilot screen, MRP-1 activator project, CellTiter-Glo, duplicate (AID 807;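 active means viability increase at or above a cutoff of the median across tested compounds plus 3 SD, cut at about 8.5% in these data, passing the limit was not always enough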;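 further: compound pretreatment 18-22 h then 72 h combined with doxorubicin; 0% = doxorubicin alone and 100% = vehicle without doxorubicin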); conditions: H69AR viability with doxorubicin, CellTiter-Glo luminescence; at 10 µM; stronger effect = higher value
[12] = growth suppression of beta-catenin knockout HCT116, pilot screen, human colon tumor cells (AID 823;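 active means cell viability at or below a set limit in both duplicate runs, the limit being the all-compound median minus 4 SD, cut at about 23% in these data, passing the limit was not always enough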;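 further: 0% = wells killed by 20 µM Hyamine and 100% = untreated DMSO cell wells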); conditions: CellTiter-Glo, 60 h, at 10 µM, stronger effect = lower value
[13] = growth suppression of PTEN-deleted HCT116, pilot screen, cell-based, HCT116 clonal line, CellTiter-Glo (AID 824;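 active means viability at or below 27.92% in each of two runs, the all-compound median minus 4 SD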;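 further: 0% = 20 µM Hyamine control and 100% = vehicle cell control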); conditions: 60 h, at 10 µM, stronger effect = lower value
[14] = inhibitors of the yeast RAM network, pilot screen, dse1pr::URA3 reporter, 5-FOA selection (AID 869;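 active means inhibition over a set limit, the all-compound mean plus 3 SD, in both replicate runs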;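 further: 0% = DMSO wells with no growth and 100% = 10 µM 1-NA-PP1 with full growth; RAM network block rescues cells from 5-FOA so hits raise OD615 growth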); conditions: S. cerevisiae dse1pr::URA3 5-FOA growth, OD615, 2 d; at 10 µM; stronger effect = higher value; strain carries analog-sensitive mutant Cbk1 kinase
[15] = RAM signaling pathway blockade in yeast – S. cerevisiae, Pdr1DBD-CYC8 efflux-inhibited sensitized strain, primary screen (AID 1298);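 further: 0% = DMSO untreated cells without growth and 100% = 10 µM 1-NA-PP1 full growth; higher means more yeast growth rescued from 5-FOA killing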; conditions: S. cerevisiae cbk1-as DSE1-URA3 strain, 5-FOA growth OD615, 2 d; at 50 µM; stronger effect = higher value
[16] = H69AR cells + 2 uM doxorubicin, measured here: viability with 2 uM doxorubicin, stronger effect = lower value
[17] = H69AR cells, compound alone cytotoxicity

CCOC(=O)Cn1c(=O)c(-c2ccccc2N)nc2ccccc21
81.7%: viability [6, 16]
inactive: Her2 level [2] 84.5% | viability [3] 101% | viability [4] 85.3% | viability [5] 75.6% | differential viability (reversal) ([6]; H69AR cells + 2 uM doxorubicin) -6.16% | inhibition [7] -5.6% | inhibition [8] -2% | growth inhibition [9] 2.3% | growth inhibition [10] 0.83% | viability increase [11] -1.72% | viability [12] 108% | viability [13] 98.8% | inhibition [14] 2.16% | RAM network inhibition [15] 3.47%
101%: viability [1]
75.6%: viability [6, 17]

O=C(c1cc2ccccc2oc1=O)N1CCN(c2ccc(N3CCOCC3)nn2)CC1
93.9%: viability [6, 16]
101%: viability [6, 17]
98%: viability [1]
inactive: Her2 level [2] 118% | viability [3] 98% | viability [4] 88.5% | viability [5] 101% | differential viability (reversal) ([6]; H69AR cells + 2 uM doxorubicin) 7.39% | inhibition [7] -0.77% | inhibition [8] -2% | growth inhibition [9] 5.29% | growth inhibition [10] -7.26% | viability increase [11] -1.81% | viability [12] 101% | viability [13] 96.6% | inhibition [14] 0.885% | RAM network inhibition [15] -0.58%

COc1cccc(C2CC(c3ccc(F)cc3)Nc3nc(N)nn32)c1 (stereo not drawn)
100%: viability [1]
inactive: Her2 level [2] 106% | viability [3] 100% | viability [4] 99.9% | viability [5] 103% | differential viability (reversal) ([6]; H69AR cells + 2 uM doxorubicin) 3.04% | inhibition [7] -2.67% | inhibition [8] 14.9% | growth inhibition [9] -3.78% | growth inhibition [10] 4.35% | viability increase [11] -0.39% | viability [12] 102% | viability [13] 95.5% | inhibition [14] 0.725% | RAM network inhibition [15] 5.03%
103%: viability [6, 17]
99.9%: viability [6, 16]

O=C(c1ccc2nc(N3CCOCC3)sc2c1)N1CCCC1
108%: viability [6, 17]
inactive: Her2 level [2] 96% | viability [3] 94% | viability [4] 93.6% | viability [5] 108% | differential viability (reversal) ([6]; H69AR cells + 2 uM doxorubicin) 18.8% | inhibition [7] -1.41% | inhibition [8] 9.17% | growth inhibition [9] -2.18% | growth inhibition [10] -7.76% | viability increase [11] -2.73% | viability [12] 99.1% | viability [13] 95.4% | inhibition [14] -0.14% | RAM network inhibition [15] 1.02%
89.4%: viability [6, 16]
94%: viability [1]

CC1CCN(C(=O)CSc2nc3c(cnn3-c3ccccc3)c(=O)[nH]2)CC1
72%: viability [6, 17]
inactive: Her2 level [2] 92% | viability [3] 82.5% | viability [4] 72.1% | viability [5] 72% | differential viability (reversal) ([6]; H69AR cells + 2 uM doxorubicin) 7.54% | inhibition [7] -0.64% | inhibition [8] 1.67% | growth inhibition [9] -6.1% | growth inhibition [10] -4.26% | viability increase [11] -3.8% | viability [12] 98.3% | viability [13] 91.1% | inhibition [14] 1.47% | RAM network inhibition [15] 6.5%
82.5%: viability [1]
64.4%: viability [6, 16]

COC(=O)C1=C(C)Nc2ncnn2C1c1ccc(C)o1 (stereo not drawn)
91.7%: viability [6, 17]
84.2%: viability [6, 16]
inactive: Her2 level [2] 119% | viability [3] 103% | viability [4] 94.5% | viability [5] 91.7% | differential viability (reversal) ([6]; H69AR cells + 2 uM doxorubicin) 7.49% | inhibition [7] 0.27% | inhibition [8] 4.67% | growth inhibition [9] -16.6% | growth inhibition [10] -18.4% | viability increase [11] -1.12% | viability [12] 107% | viability [13] 101% | inhibition [14] 2.39% | RAM network inhibition [15] -1%
103%: viability [1]

COc1cccc(C2C(C(N)=O)=C(C)Nc3nc(CCCO)nn32)c1OC (stereo not drawn)
96.4%: viability [6, 17]
102%: viability [1]
97.5%: viability [6, 16]
inactive: Her2 level [2] 103% | viability [3] 102% | viability [4] 93.8% | viability [5] 96.4% | differential viability (reversal) ([6]; H69AR cells + 2 uM doxorubicin) -1.08% | inhibition [7] 0.93% | inhibition [8] -3.67% | growth inhibition [9] -8.7% | growth inhibition [10] 14.1% | viability increase [11] -0.88% | viability [12] 105% | viability [13] 104% | inhibition [14] 0.085% | RAM network inhibition [15] 0.27%

Cc1nnc(SCC(=O)Nc2sc3c(c2C#N)CCCC3)[nH]c1=O
inactive: Her2 level [2] 91.5% | viability [3] 95.5% | viability [4] 88.3% | viability [5] 102% | differential viability (reversal) ([6]; H69AR cells + 2 uM doxorubicin) 4.41% | inhibition [7] -3.38% | inhibition [8] -4.83% | growth inhibition [9] 1.05% | growth inhibition [10] 10.9% | viability increase [11] -2.28% | viability [12] 103% | viability [13] 101% | inhibition [14] 0.455% | RAM network inhibition [15] 3.34%
95.5%: viability [1]
102%: viability [6, 17]
97.4%: viability [6, 16]

CCOC(=O)c1nc2sc3c(c2c(=O)[nH]1)CCCC3
83.5%: viability [6, 17]
87.2%: viability [6, 16]
inactive: Her2 level [2] 100% | viability [3] 80.5% | viability [4] 93.8% | viability [5] 83.5% | differential viability (reversal) ([6]; H69AR cells + 2 uM doxorubicin) -3.7% | inhibition [7] -2.31% | inhibition [8] -16% | growth inhibition [9] 10.2% | growth inhibition [10] 12.2% | viability increase [11] -1.32% | viability [12] 107% | viability [13] 99.3% | inhibition [14] 2.02% | RAM network inhibition [15] 3.93%
80.5%: viability [1]
